# According to PubChem BioAssay (EPA / NIEHS):
# Results filed as inconclusive are left out. Active and inactive are the calls of the source. How the source made its calls, unless noted: active means hit-call score of the fitted dose curve at least 0.9, where 1 is the maximum; inactive means score below 0.9.
# Tests used:
# [1] = ACEA_ER_80hr: ACEA Biosciences xCELLigence Real-Time Cell Analysis on Estrogen Receptor Agonism for Proliferation (AID 2282667; active means hit-call score of the fitted dose curve at least 0.9, where 1 is the maximum); settings: T47D proliferation, impedance (xCELLigence), 80 h
# Procedure, shortened: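 T47D human breast cells were seeded on electrode plates, monitored overnight, then exposed continuously to compounds in eight-point 1:4 dilutions from 100 uM (max 0.5% DMSO). Impedance-based growth was read at 80 h, fitted upward relative to DMSO.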
# [2] = APR_HepG2_CellLoss_1hr: Apredica 1-hour HepG2 Assay for Cell Loss (AID 2282668); settings: high-content imaging;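 further: curves fitted both ways against DMSO so gain or loss of cells counts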
# Procedure, shortened: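 Cell number comes from high-content imaging of Hoechst-labelled nuclei in fixed HepG2 cells. Cells were exposed for 1 h to ten concentrations from 0.39 to 200 uM in 0.5% DMSO. Gain or loss was fitted against DMSO controls.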
# [3] = APR_HepG2_NuclearSize_1hr: Apredica 1-hour HepG2 Assay for Nuclear Size (AID 2282670); settings: high-content imaging, actives raise or lower the signal
# Procedure, shortened: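 Nuclear size measured by high-content imaging of Hoechst 33342 nuclear stain after formaldehyde fixation; human HepG2 line exposed 1 hr to compounds at 0.39–200 uM in 0.5% DMSO, with bidirectional curve fitting relative to DMSO.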
# [4] = APR_HepG2_MitoticArrest_1hr: Apredica 1-hour HepG2 Assay for Mitotic Arrest (AID 2282672); settings: high-content imaging, actives raise or lower the signal
# Procedure, shortened: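 Ten-point concentration series (0.39 to 200 uM, duplicates, 0.5% v/v DMSO) applied to human HepG2 liver cells for 1 hr. High-content imaging of phospho-histone H3 and Hoechst-stained nuclei after fixation and permeabilization; DMSO-normalised bidirectional fit.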
# [5] = APR_HepG2_P-H2AX_1hr: Apredica 1-hour HepG2 Assay for H2AX Phosphorylation (AID 2282673); settings: high-content imaging, actives raise or lower the signal
# Procedure, shortened: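 Phospho-H2A.x immunofluorescence (1:200, FITC secondary) plus Hoechst nuclear stain, quantified by high-content imaging in HepG2 after 1 hr compound exposure. Ten concentrations, 0.39 to 200 uM, in duplicate with 0.5% DMSO; fit both directions against DMSO.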
# [6] = APR_HepG2_MitoMembPot_1hr: Apredica 1-hour HepG2 Assay for Mitochondrial Membrane Potential (AID 2282675); settings: imaging, actives raise or lower the signal
# Procedure, shortened: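 Mitochondrial membrane potential read as MitoTracker Red CMXRos intensity by automated imaging of fixed HepG2 cells. Dye at 250 nM for 30 min pre-fixation; compounds 0.39 to 200 uM for 1 hour, duplicate wells, 0.5% DMSO.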
# [7] = APR_HepG2_StressKinase_1hr: Apredica 1-hour HepG2 Assay for Stress Kinase (AID 2282906); settings: HepG2 stress kinase (phospho-c-Jun) imaging, actives raise or lower the signal
# Procedure, shortened: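 High-content imaging of phospho-c-Jun immunostaining (with Hoechst nuclear identification) after a 1 h exposure of HepG2 cells to 10 concentrations from 0.39 to 200 uM, final DMSO 0.5%. Fitted bidirectionally against DMSO.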
# [8] = APR_HepG2_NuclearSize_24hr: Apredica 24-hour HepG2 Assay for Nuclear Size (AID 2282907); settings: high-content imaging, actives raise or lower the signal
# Procedure, shortened: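 After fixation and permeabilization, 24-hr-treated HepG2 cells were stained with Hoechst 33342 and imaged on an ArrayScan (20x). Doses spanned 0.39–200 uM in duplicate. Nuclear diameter changes in either direction were fitted relative to 0.5% DMSO controls.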
# [9] = APR_HepG2_CellLoss_24hr: Apredica 24-hour HepG2 Assay for Cell Loss (AID 2282908); settings: high-content imaging
# Procedure, shortened: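 Duplicate wells received compound at ten concentrations (0.39–200 uM; final DMSO 0.5% v/v). After fixation with formaldehyde, nuclei stained with Hoechst 33342 were imaged at 20x. Loss or gain of cell count was fitted relative to DMSO controls.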
# [10] = APR_HepG2_MicrotubuleCSK_24hr: Apredica 24-hour HepG2 Assay for Microtubule CSK Stabilty (AID 2282909); settings: HepG2 microtubule cytoskeleton imaging, actives raise or lower the signal
# Procedure, shortened: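 Microtubule stability is scored from tubulin immunofluorescence in fixed HepG2 cells imaged at 20x. Cells receive ten compound concentrations up to 200 uM for 24 h; taxol and DMSO serve as positive and negative controls.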
# [11] = APR_HepG2_MitoticArrest_24hr: Apredica 24-hour HepG2 Assay for Mitotic Arrest (AID 2282910); settings: high-content imaging, actives raise or lower the signal
# Procedure, shortened: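 Treatment lasted 24 hr in the human HepG2 line at 0.39–200 uM, solvent held at 0.5% DMSO. Fixed cells were stained with Hoechst 33342 and anti-phospho-histone H3, imaged at 20x, and analysed by gain- or loss-of-signal fitting against DMSO.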
# [12] = APR_HepG2_MitoMembPot_24hr: Apredica 24-hour HepG2 Assay for Mitochondrial Membrane Potential (AID 2282911); settings: imaging, actives raise or lower the signal
# Procedure, shortened: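 HepG2 human liver cells were exposed 24 hr to compounds at 0.39–200 uM (final DMSO 0.5% v/v) in duplicate. MitoTracker Red CMXRos (250 nM, 30 min) was loaded before formaldehyde fixation; fluorescence was imaged by ArrayScan HCS and fitted bidirectionally versus DMSO.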
# [13] = APR_HepG2_MitoMass_24hr: Apredica 24-hour HepG2 Assay for Mitochondrial Mass (AID 2282912); settings: high-content imaging, actives raise or lower the signal
# Procedure, shortened: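 Readout: fluorescence of MitoTracker Red CMXRos (250 nM, added 30 min pre-fixation) in fixed HepG2 cells imaged by HCS. Exposure lasted 24 hr at 0.39–200 uM; increases and decreases were both fitted relative to DMSO.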
# [14] = APR_HepG2_CellCycleArrest_72hr: Apredica 72-hour HepG2 Assay for Cell Cycle Arrest (AID 2282914); settings: high-content imaging, actives raise or lower the signal
# Procedure, shortened: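 HepG2 cells were exposed to compounds at 0.39–200 uM (0.5% v/v DMSO final, duplicates) for 72 hr, fixed in 3.7% formaldehyde, permeabilized and stained with Hoechst 33342. Nuclear DNA content was quantified by high-content imaging; gain or loss of signal was fitted bidirectionally against DMSO.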
# [15] = APR_HepG2_CellLoss_72hr: Apredica 72-hour HepG2 Assay for Cell Loss (AID 2282915); settings: high-content imaging
# Procedure, shortened: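 HepG2 cells were exposed for 72 hr to compounds at 0.39–200 uM (ten concentrations, duplicate) in 0.5% v/v final DMSO. Nuclei were stained with Hoechst 33342 after 3.7% formaldehyde fixation, imaged at 20x, and counted; fits bidirectional versus DMSO.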
# [16] = APR_HepG2_p53Act_24hr: Apredica 24-hour HepG2 Assay for p53 Activation (AID 2282913); settings: high-content imaging, actives raise or lower the signal;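 further: p53 protein immunofluorescence averaged per cell in HepG2 with Hoechst nuclei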
# Procedure, shortened: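 HepG2 cells exposed 24 hr to compounds at 0.39–200 uM (10 concentrations, duplicate), final DMSO 0.5% v/v. After formaldehyde fixation and Triton permeabilization, p53 was immunolabeled (sheep anti-p53, Cy5 secondary) with Hoechst 33342 nuclear counterstain, then imaged by high-content fluorescence microscopy.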
# [17] = APR_HepG2_CellCycleArrest_24hr: Apredica 24-hour HepG2 Assay for Cell Cycle Arrest (AID 2282905); settings: imaging, actives raise or lower the signal;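 further: cell cycle arrest scored as ratio of 2N to 4N nuclear DNA content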
# Procedure, shortened: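 Step one: dose HepG2 with test compounds, 0.39–200 uM, 0.5% DMSO, 24 hr. Step two: fix, permeabilize, stain nuclei with Hoechst 33342. Step three: image six fields per well at 20x, quantify DNA content, fit bidirectionally relative to DMSO.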
# [18] = APR_HepG2_CellCycleArrest_1hr: Apredica 1-hour HepG2 Assay for Cell Cycle Arrest (AID 2282666); settings: high-content imaging, actives raise or lower the signal
# Procedure, shortened: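 Cell cycle arrest scored from nuclear DNA content (Hoechst 33342) using high-content imaging of fixed HepG2 cells after 1 h treatment across 0.39–200 uM, in duplicate. Gain or loss fitted relative to 0.5% DMSO.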
# [19] = APR_HepG2_MitoMass_1hr: Apredica 1-hour HepG2 Assay for Mitochondrial Mass (AID 2282674); settings: high-content imaging, actives raise or lower the signal
# Procedure, shortened: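 Mitochondrial mass is taken from MitoTracker Red CMXRos (250 nM, 30 min, pre-fixation) fluorescence imaged at 20x in HepG2 cells. Exposure lasted 1 hr across ten concentrations, 0.39 to 200 uM, 0.5% DMSO; DMSO baseline, bidirectional fitting.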
# [20] = APR_HepG2_MicrotubuleCSK_1hr: Apredica 1-hour HepG2 Assay for Microtubule CSK Stabilty (AID 2282669); settings: HepG2 microtubule cytoskeleton imaging, actives raise or lower the signal
# Procedure, shortened: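 Alpha-tubulin immunofluorescence, imaged by automated high-content microscopy with Hoechst nuclear segmentation, measured cytoskeletal change after 1 h dosing of HepG2 at 0.39–200 uM in 0.5% DMSO. Activity fitted in both directions relative to DMSO.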
smiles,measurement,setting,value
CCOC(=O)NCCOc1ccc(Oc2ccccc2)cc1,outcome,[1],inactive
same,outcome,[2],inactive
same,outcome,[3],inactive
same,outcome,[4],inactive
same,outcome,[5],inactive
same,outcome,[6],inactive
same,outcome,[7],inactive
same,outcome,[8],inactive
same,outcome,[9],inactive
same,outcome,[10],inactive
same,outcome,[11],inactive
same,AC50,[12],56.2 µM (active)
same,outcome,[13],inactive
same,outcome,[14],inactive
same,AC50,[15],52.8 µM (active)
CCCCN(CCCC)C(=S)S,AC50,[1],89.4 µM (active)
CCCN(CCC)c1c([N+](=O)[O-])cc(C(F)(F)F)c(N)c1[N+](=O)[O-],outcome,[1],inactive
same,outcome,[2],inactive
same,outcome,[3],inactive
same,outcome,[4],inactive
same,AC50,[5],109 µM (active)
same,outcome,[6],inactive
same,outcome,[8],inactive
same,outcome,[9],inactive
same,outcome,[10],inactive
same,AC50,[12],32.1 µM (active)
same,outcome,[13],inactive
same,outcome,[16],inactive
same,outcome,[14],inactive
same,AC50,[15],33 µM (active)
C#CCOC(=O)[C@@H](C)Oc1ccc(Oc2ncc(Cl)cc2F)cc1,outcome,[1],inactive
same,outcome,[2],inactive
same,outcome,[3],inactive
same,outcome,[4],inactive
same,outcome,[5],inactive
same,outcome,[6],inactive
same,outcome,[17],inactive
same,outcome,[8],inactive
same,outcome,[9],inactive
same,outcome,[10],inactive
same,outcome,[12],inactive
same,outcome,[13],inactive
same,outcome,[14],inactive
same,outcome,[15],inactive
COc1c(Cl)ccc(Cl)c1C(=O)O,outcome,[18],inactive
same,outcome,[1],inactive
same,outcome,[2],inactive
same,outcome,[3],inactive
same,outcome,[4],inactive
same,outcome,[5],inactive
same,outcome,[6],inactive
same,outcome,[17],inactive
same,outcome,[8],inactive
same,outcome,[9],inactive
same,outcome,[10],inactive
same,outcome,[12],inactive
same,outcome,[13],inactive
same,outcome,[14],inactive
same,outcome,[15],inactive
CCCCOC(=O)[C@@H](C)Oc1ccc(Oc2ccc(C(F)(F)F)cn2)cc1,AC50,[1],13.7 µM (active)
same,outcome,[2],inactive
same,outcome,[3],inactive
same,outcome,[4],inactive
same,outcome,[5],inactive
same,outcome,[19],inactive
same,outcome,[6],inactive
same,outcome,[8],inactive
same,outcome,[9],inactive
same,outcome,[10],inactive
same,outcome,[12],inactive
same,outcome,[13],inactive
same,outcome,[14],inactive
same,outcome,[15],inactive
CCCCOC(=O)C(C)Oc1ccc(Oc2ccc(C(F)(F)F)cn2)cc1 (stereo not given),AC50,[1],0.0178 µM (active)
same,outcome,[2],inactive
same,outcome,[20],inactive
same,outcome,[3],inactive
same,outcome,[4],inactive
same,outcome,[5],inactive
same,outcome,[19],inactive
same,outcome,[6],inactive
same,outcome,[17],inactive
same,outcome,[7],inactive
same,outcome,[8],inactive
same,outcome,[9],inactive
same,outcome,[10],inactive
same,outcome,[12],inactive
same,outcome,[13],inactive
same,outcome,[14],inactive
same,outcome,[15],inactive
COCCO,outcome,[1],inactive
same,outcome,[2],inactive
same,outcome,[3],inactive
same,outcome,[4],inactive
same,outcome,[5],inactive
same,outcome,[6],inactive
same,outcome,[8],inactive
same,outcome,[9],inactive
same,outcome,[10],inactive
same,outcome,[11],inactive
same,outcome,[12],inactive
same,outcome,[13],inactive
same,outcome,[16],inactive
same,outcome,[14],inactive
same,outcome,[15],inactive
